Data as given in PubChem BioAssay (NCATS).
Results filed as inconclusive are left out. A number with no mark means an inactive call. Calls of active or inactive are those of the source. Calls follow the shape of the dose curve; as a rule, active = well fitted inhibition curve with a large enough effect; inconclusive = small, poorly fitted or top-dose-only effect; inactive = flat fitted curve, though single readings scatter.

Experiment: BET inhibitor-based combinations targeting novel dependencies in MECOM-rearranged (r) AML: AML-194 cell line (AID 2202237; also: nearly all actives have a fitted effect of over 40% in size;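 as to viability (% of control): plate controls were vehicle wells for no effect and wells without cells for full effect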)
Conditions: AML-194 (MECOM-r AML) viability, CellTiter-Glo, 48 h; series mostly up to 46 µM; viability (% of control): at the top concentration
Text: Ecotropic viral insertion site 1 (EVI1) is located on chromosome 3q26.2 as part of the MECOM (MDS and EVI1 complex) locus. Under normal hematopoiesis, EVI1 is a regulator of hematopoietic stem cell maintenance and self-renewal and EVI1 levels decrease as the cells differentiate. In approximately 5-10% of de novo acute myeloid leukemia (AML) EVI1 is aberrantly expressed, including Chromosomal inv(3)(q21;q26.2) or t(3;3)(q21;q26.2) alterations (MECOM-r) that account for about 50% of AML with EVI1 overexpression 31. AMLs with high levels of EVI1 have a poor prognosis and an overall survival time averaging between 10-14 months. EVI1 overexpression confers resistance in leukemia cells, highlighting the need to develop new targeted therapies for EVI1 overexpressing AMLs.
Here, we performed an unbiased chemical drug screening by evaluating the single agent activity of a collection of 2,480 oncology-focused, approved and investigational drugs (NCATS Mechanism Interrogation Plates, MIPE v5.0) against a panel of seven AML cell lines. These included four MECOM-r cell-lines (AML-191, AML-194, UCSD-AML1 and HNT-34) and three non-MECOM-r AMLs (MV4-11, OCI-AML3 and SET-2). Exploiting the mechanistic redundancy built in the library, we identified target-level sensitivities in MECOM-r AML cells and relative activity as compared to other AML subtypes.
A collection of 2480 mechanistically annotated dugs (MIPE v5.0) was used to screen four 3q26.2 rearranged AML cell lines and three non-3q26.2 rearranged AML cell lines. This library purposely exploits redundancy by including multiple inhibitors of key onco-targets, while simultaneously encompassing mechanistic diversity, targeting more than 800 distinct mechanisms of action. Briefly, cells were seeded in 5 uL of growth media using a Multidrop Combi dispenser into 1536 well white polystyrene tissue culture treated plates (Corning) at a density of 500cells/well. For each cell-line, for each of the 2480 drugs in MIPE v5.0 library, an 11-point dose curve was generated via a 1536 pin-tool. Plates were incubated for 48 hr at standard incubator conditions, covered by a stainless steel gasketed lid to prevent evaporation. Cell viability was determined by luminescence based, Cell Titer Glo assay (Promega). In detail, 3 uL of Cell Titer Glo were added to each well and plates were incubated at room temperature for 15 min with a stainless-steel lid in place. Luminescence readings were taken using a Viewlux (PerkinElmer) with a 2 s exposure time per plate. Compound dose-response curves were normalized to DMSO and empty well controls on each plate. Quantitative drug activity data from dose-response curves was determined utilizing area Under the Curve (AUC) and Z-transformed AUC (Z-AUC, a mean-centering transformation applied to each individual cell-line screened).
Potency is read from the fitted curve at half-maximal effect.

SMILES | viability (% of control) | Potency
C[C@]12CC[C@@H]3c4ccc(O)cc4CC[C@H]3[C@@H]1C[C@@H](O)[C@@H]2O | 95.8% | –
CC[C@H](C)[C@@H]([C@@H](CC(=O)N1CCC[C@H]1[C@H](OC)[C@@H](C)C(=O)N[C@@H](Cc1ccccc1)c1nccs1)OC)N(C)C(=O)[C@@H](NC(=O)[C@H](C(C)C)N(C)C)C(C)C | 12.9% | –
COC(=O)[C@@H]1CC2=CC(=O)CC[C@]2(C)[C@@]23O[C@@H]2C[C@@]2(C)[C@@H](CC[C@@]24CCC(=O)O4)[C@H]13 | 113% | –
Cc1cc(-c2cnn3c(NCC4CC(C)(O)C4)cc(Oc4cccnc4)nc23)ccc1C(=O)NC1CC1 (stereo not given) | – | 1050 nM (active)
COc1ccc([C@@H]2CC(=O)c3c(O)cc(O[C@@H]4O[C@H](CO[C@@H]5O[C@@H](C)[C@H](O)[C@@H](O)[C@H]5O)[C@@H](O)[C@H](O)[C@H]4O)cc3O2)cc1O | 108% | –
CCCCCN(C)CCC(O)(P(=O)(O)O)P(=O)(O)O | 115% [at 5.12 µM] | –
COCCNc1cc(NC(=O)N2CCCc3cc(CN4CCN(C)CC4=O)c(C=O)nc32)ncc1C#N | 95.1% [at 8.46 µM] | –
Cn1cc(C[C@@H](N)C(=O)O)c2ccccc21 | 109% [at 8.46 µM] | –
C[C@@]12C(=O)OC(=O)[C@]1(C)[C@H]1CC[C@@H]2O1 | – | 2630 nM (active)
O=C(CCCCCCC(=O)N/N=C/c1ccc(N(c2ccccc2)c2ccccc2)cc1)NO | – | 7420 nM (active)
O=C(C[C@@H]1C/C=C\CCC(=O)O[C@H](c2ccccc2)CNC1=O)NCc1ccc(Cl)cc1 | 118% | –
CNC(=O)[C@H](Cc1c[nH]c2ccccc12)NC(=O)[C@@H](CC(=O)NO)CC(C)C | 108% | –
CCCNC(=O)c1cn2ncnc(Nc3cc(C(=O)NC4CC4)ccc3C)c2c1C | 99% | –
CC[C@H](C)C(=O)O[C@H]1C[C@H](O)C=C2C=C[C@H](C)[C@H](CC[C@@H](O)C[C@@H](O)CC(=O)O)[C@H]21 | 109% | –
C[C@]12CCC3[C@@H](CC[C@H]4NC(=O)C=C[C@]34C)[C@@H]1CC[C@@H]2C(=O)Nc1cc(C(F)(F)F)ccc1C(F)(F)F (stereo not given in full) | 110% | –
COC1=C(OC)C(=O)C(C/C=C(\C)CC/C=C(\C)CC/C=C(\C)CC/C=C(/C)CC/C=C(\C)CC/C=C(\C)CC/C=C(\C)CC/C=C(\C)CC/C=C(\C)CCC=C(C)C)=C(C)C1=O | 111% | –
COc1cc([C@@H]2c3cc4c(cc3[C@@H](O[C@@H]3O[C@@H]5CO[C@@H](C)O[C@@H]5[C@H](O)[C@@H]3O)[C@H]3COC(=O)[C@H]23)OCO4)cc(OC)c1O | – | 2090 nM (active)
Cc1[nH]nc2ncc(C(=O)N3CCC[C@H]3c3ccc(Cl)cc3)cc12 | 106% | –
COc1cc2c3c(n(CCCN4CCOCC4)c(=O)c2cc1OC)-c1cc2c(cc1C3=O)OCO2 | – | 417 nM (active)
O=C(Nc1cccc(Nc2ncc(Br)c(NCCc3cnc[nH]3)n2)c1)N1CCCC1 | – | 5900 nM (active)

SMILES | viability (% of control) | Potency
Cc1c(F)ccc(C(=O)Nc2cc([N+](=O)[O-])ccc2N2CCN(C)CC2)c1Cl | 107% | –
C/C(=C\C(=O)Nc1ccccc1C(=O)O)c1ccc2ccccc2c1 | 89.8% | –
COc1ccc(Cl)cc1-c1cc(=O)[nH]c(=S)n1CC(N)=O | 106% | –
O=[N+]([O-])c1ccc(O)c2ncccc12 | – | 9340 nM (active)
COc1cc(C(N)=O)ccc1NC(=O)[C@@H]1N[C@@H](CC(C)(C)C)[C@@]2(C(=O)Nc3cc(Cl)ccc32)[C@H]1c1cccc(Cl)c1F | – | 590 nM (active)
CCn1c(=O)c(-c2ccc(-c3cncc(C)n3)cc2Cl)cc2cnc(NCCC3CCN(C)CC3)nc21 | 89.1% [at 5.12 µM] | –
Cc1c(F)cccc1NC(=O)Nc1ccc(Cl)c(S(=O)(=O)[C@H]2CCCNC2)c1O | 112% | –
COc1ccc2c(c1)C(c1ccc(F)cc1)=C(CN1CCCC1)CO2 | 98.6% | –
OCCNC1CCCc2c1[nH]c1ccc(-c3ccccc3)cc21 (stereo not given) | – | 13200 nM (active)
CN1CCN(C(=O)[C@H]2[C@@H](C(=O)O)[C@H]3CC[C@@H]2O3)CC1 | 96.1% [at 8.46 µM] | –
C[C@@H]1Cc2c([nH]c3ccccc23)[C@@H](c2c(F)cc(/C=C/C(=O)O)cc2F)N1CC(C)(C)F | 87.8% | –
CNCCCOc1cc(F)c(-c2c(Cl)nc3ncnn3c2N[C@@H](C)C(F)(F)F)c(F)c1 | – | 105 nM (active)
CN1CCCN(C(=O)c2cccc(-c3ccc(/C=C4/C(=O)Nc5ccc(Cl)cc54)o3)c2)CC1 | – | 1860 nM (active)
N[C@@H]1CN(c2c(F)cc3c(=O)c(C(=O)O)cn([C@@H]4C[C@@H]4F)c3c2Cl)CC12CC2 | 83.3% | –
Cn1cc(C2=C(c3cn(C)c4cc([N+](=O)[O-])ccc34)C(=O)NC2=O)c2ccccc21 | – | 417 nM (active)
CCC1=C[C@@H]2CN(C1)Cc1c([nH]c3ccccc13)[C@@](C(=O)OC)(c1cc3c(cc1OC)N(C)[C@H]1[C@@](O)(C(=O)OC)[C@H](OC(C)=O)[C@]4(CC)C=CCN5CC[C@]31[C@@H]54)C2 | – | 645 nM (active)
O=C(/C=C\n1cnc(-c2cc(C(F)(F)F)cc(C(F)(F)F)c2)n1)N1CC(F)(F)C1 | – | 1050 nM (active)
CC(=O)Nc1ccc(O)cc1 | 95.9% | –
COc1ccc(C(=O)N2CCN(c3ccc4c(c3)CCC(=O)N4)CC2)cc1OC | 108% | –
Cc1cc2cc(Oc3ccnc(Nc4cccc(CS(=O)(=O)NCCN(C)C)c4)n3)ccc2[nH]1 | – | 16600 nM (active)
